Compounds with a hit are over-represented: about 17% of the library has one in this group of screens.
ClpP mod = qHTS Assay for Activators of ClpP. ATP-dependent Clp protease proteolytic subunit (Bacillus subtilis (strain 168)), P80244. purified B. subtilis ClpP, FRET peptide cleavage, 20 min. Potency, µM (top dose mostly 57.5 µM). actives 1.9% (n = 340,000); active = well fitted falling curve with a large enough effect; inconclusive = small, poorly fitted or top-dose-only effect; inactive = no such curve, though single readings can be large or run the other way; also: the source files actives as falling curves though it sought activators and does not explain the sign; nearly all actives have a fitted effect of over 65% in size
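Purified B. subtilis ClpP, 10 microg/mL final in Tris/HCl pH8 with KCl, BSA, glycerol and Tween-20, cleaved an Abz/nitrotyrosine-quenched decapeptide. Fluorescence (ex 320, em 430) was read at 0 and 20 min at room temperature. Delta was normalized to 5.8 microM ADEP and DMSO/no-enzyme controls.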
TDP1 cell noCPT = qHTS for Inhibitors of human tyrosyl-DNA phosphodiesterase 1 (TDP1): qHTS in cells in absence of CPT; Potency, µM (top dose mostly 46.2 µM), most hits filed as inhibitors; actives 15% (n = 420,000); DT40 Tdp1-/- hTDP1 cells, no CPT, ATP luminescence, 48 h; AID 686978, 2013; also: nearly all actives have a fitted effect of over 55% in size
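Chicken DT40 Tdp1-/- cells complemented with human TDP1, screened without camptothecin (DMSO vehicle only), 400 cells/well. Compounds pin-transferred, cells incubated at 37 °C for at least 48 hr. Growth read as ATP-dependent luminescence (CellTiter-Glo, 30 min at RT).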
TDP1 inh = inhibitors of human tyrosyl-DNA phosphodiesterase TDP1. Q9NUW8. recombinant TDP1, AlphaScreen DNA substrate cleavage. Potency, µM (top dose mostly 130 µM), hits mostly inhibitors. actives 0.28% (n = 350,000); also: nearly all actives have a fitted effect of over 40% in size
Target sequence (Q9NUW8 whole entry, looked up): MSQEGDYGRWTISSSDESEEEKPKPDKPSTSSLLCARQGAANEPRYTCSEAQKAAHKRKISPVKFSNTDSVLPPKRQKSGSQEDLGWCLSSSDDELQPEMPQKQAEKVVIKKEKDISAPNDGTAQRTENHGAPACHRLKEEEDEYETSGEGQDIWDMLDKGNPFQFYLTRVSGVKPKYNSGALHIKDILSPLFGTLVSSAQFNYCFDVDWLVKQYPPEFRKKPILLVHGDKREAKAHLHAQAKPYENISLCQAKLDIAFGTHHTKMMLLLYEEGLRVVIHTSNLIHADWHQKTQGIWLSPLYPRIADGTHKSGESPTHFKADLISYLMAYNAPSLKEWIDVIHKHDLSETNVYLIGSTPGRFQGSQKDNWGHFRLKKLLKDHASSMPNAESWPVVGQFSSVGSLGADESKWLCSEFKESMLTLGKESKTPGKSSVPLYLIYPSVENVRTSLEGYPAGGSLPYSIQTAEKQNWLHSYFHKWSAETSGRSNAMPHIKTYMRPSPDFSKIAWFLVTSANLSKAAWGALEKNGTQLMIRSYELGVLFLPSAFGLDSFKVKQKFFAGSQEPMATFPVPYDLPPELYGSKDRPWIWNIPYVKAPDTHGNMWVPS
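Recombinant E. coli-expressed Tdp1 (1 nM) preincubated with compound 15 min at RT, then 5'-biotin/3'-phosphotyrosine-FITC DNA substrate (15 nM) added for 5 min. AlphaScreen beads (10 ug/ml) added, 10 min RT; tyrosine-FITC cleavage read as signal loss.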
TDP1 cell CPT = DT40-hTDP1 cell growth loss with CPT; chicken DT40 Tdp1-/-;hTDP1 cells + 20 nM CPT, ATP luminescence, 48 h; Potency, µM (top dose mostly 46.2 µM), hits mostly inhibitors; actives 12% (n = 420,000); AID 686979; also: nearly all actives have a fitted effect of over 55% in size
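Chicken DT40 Tdp1-/- cells complemented with human TDP1, 400 cells/well, exposed to compounds plus 20 nM camptothecin for at least 48 h at 37 C; viability read as ATP content by CellTiter-Glo luminescence.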
Numbers stand for hits; 0 = inactive; ? = inconclusive; - = no result shown; ! = repeats disagree; [ ] = dose if it differs, or a comment. Unless noted, calls follow the shape of the dose curve; as a rule, active = well fitted curve in the direction sought with a large enough effect; inconclusive = small, poorly fitted or top-dose-only effect, or another doubt; inactive = no such curve, though single readings can be large; an effect the other way counts as inactive or inconclusive.

SMILES	ClpP mod	TDP1 cell noCPT	TDP1 inh	TDP1 cell CPT
CN1CCN(c2ccc(CNS(=O)(=O)c3ccc(F)cc3Cl)cc2)CC1	0	?	0	18µM
NS(=O)(=O)c1ccc(NC(=S)NC(=O)c2ccco2)cc1	10µM	0	0	0
CC(C)CC1C(=O)N(Cc2cn(Cc3ccco3)nn2)CCS(=O)(=O)N1Cc1ccc(-c2ccncc2)cc1 (stereo unspecified)	0	15µM	-	21µM
CC(C)(C)NC(=O)c1cccc(NC(=O)c2ccc(NC(=O)c3ccco3)cc2)c1	0	?	0	13µM
CCc1ccc(NC(=O)c2sc3nc(C)cc(C)c3c2NC(=O)c2ccccc2)cc1	0	-	0	-
CC(C)Oc1cccc(NC(=O)C2CCN(S(=O)(=O)Cc3ccccc3)CC2)c1	0	?	0	13µM
COc1cc(CNc2ccc(N3CCCCC3)cc2)ccc1OCC(=O)NC(C)(C)C	-	23.1µM	0	?
COc1ccc(NC(=O)NC(C(F)(F)F)C(F)(F)F)cc1	0	?	0	0
COc1ccc(NC(=O)CN(C)C(=O)c2cc(-c3cccs3)nn2-c2ccccc2)cc1	0	15µM	0	?
CCc1ccc(CN(Cc2ccco2)C(=O)COc2ccc(Cl)cc2C)cc1	0	?	0	?
COc1ccc(C(NC(C)=O)c2ccc3cccnc3c2O)cc1OC (stereo unspecified)	0	6.3µM	-	6.3µM
CN1CCN(CCOc2ccc(Cl)c(Cl)c2)CC1	0	?	0	16µM
COc1ccc(N2CC(NC(=O)/C=C\c3ccc4c(c3)OCO4)CC2=O)cc1 (stereo unspecified)	28.2µM	0	0	0
Cc1cccc(C)c1NC(=O)C1C(c2ccc3c(c2)OCO3)=Nc2ccccc2N1C(=O)c1ccccn1 (stereo unspecified)	0	21µM	-	?
O=C(N/N=C/c1cccc(F)c1)c1ccc(Cl)cc1	-	0	-	0
Brc1cccc(-c2nc3c4ccccc4ccn3c2Cc2ccsc2)c1	0	?	-	25.9µM
CC(C)C(c1nnnn1C1CCCCC1)N1CCc2ccccc2C1 (stereo unspecified)	0	?	0	0
CN(c1nnc(NC(=O)Nc2ccc(Br)cc2)s1)C1CCCCC1	0	15µM	0	?
CC(C)(C)CN1CCNC[C@H]1Cc1ccc(O)cc1	0	0	-	?
Cc1cccc(N2CCN(c3ncnc4onc(C)c34)CC2C)c1 (stereo unspecified)	0	2.3µM	0	4.6µM
CCCOc1cc(C)nc(-c2ccccc2O)n1	0	?	?	0
Cc1cccc(C)c1NC(=O)c1cc(S(=O)(=O)N2CCc3ccccc3C2)ccc1F	0	?	0	18.4µM
CNCC(=O)N[C@@H](CCCN=C(N)N)C(=O)N[C@H](C(=O)N[C@@H](Cc1ccc(O)cc1)C(=O)N[C@H](C(=O)N[C@@H](Cc1cnc[nH]1)C(=O)N1CCC[C@H]1C(=O)N[C@@H](C)C(=O)O)C(C)C)C(C)C	-	0	-	0
O=C(COc1ccc2c(-c3ccccc3)cc(=O)oc2c1)Nc1ccc(CN2CCOCC2)cc1	0	?	0	20.6µM
CCCCN(C=O)c1c(CC)nc2c(OCc3ccc(C(F)(F)F)cc3)cccn12	0	12µM	-	12µM
SMILES	ClpP mod	TDP1 cell noCPT	TDP1 inh	TDP1 cell CPT
c1cc2c3c(c1)ccc1cccc(c13)C2	-	-	0	-
O=C(Cn1c(=O)n(-c2cccc(Cl)c2)c(=O)c2sc3ccccc3c21)NC1CCCCC1	?	?	0	23.1µM
O=c1c2[nH]c3ccccc3c2ncn1CCN1CCCCC1	25.1µM	0	0	0
O=C(Cc1ccccc1)N/N=C/c1ccc2c(c1)OCO2	-	0	0	0
COc1ccc(-n2c(=O)c3ccccc3n(Cc3ccccc3F)c2=O)cc1OC	0	?	0	?
COc1ccc(C[C@H]2CN3C(=NC[C@@H]3C(C)C)N2C[C@H](C)NC(=O)c2ccc(C)c(Br)c2)cc1	0	18.4µM	0	29.1µM
COc1ccc(N=c2oc3c(OC)cccc3cc2C(=O)NCc2ccco2)cc1OC	0	7.3µM	0	12µM
COCCNC(=O)c1c(N)n(-c2cccc(C)c2)c2nc3ccccc3nc12	0	?	0	?
Clc1ccc(C2[C@H]3CN(Cc4cccnc4)[C@H](c4ccccc4)C34CC2(c2cccnc2)C4)cn1 (stereo partly specified)	0	?	0	?
COc1ccc(S(=O)(=O)Nc2ccc3c(c2)OCO3)cc1	0	?	0	0
NC(CCc1ccccc1)c1csc(NC(=O)Nc2cccc(C(F)(F)F)c2)n1 (stereo unspecified)	0	20.6µM	-	?
Cc1ccc(CN2CCN(Cc3ccc(-n4cccn4)cc3)CC2CCO)cc1 (stereo unspecified)	-	0	0	0
C=CCNC(=O)c1c(N)n(-c2cccc(S(N)(=O)=O)c2)c2nc3ccccc3nc12	14µM	12µM	0	15µM
CCN(CCCn1c(=S)[nH]c2ncccc2c1=O)c1ccccc1	0	0	0	0
Cc1c(Cl)cccc1NC(=O)C(=O)NCCc1csc(-c2ccc(C(F)(F)F)cc2)n1	0	0	0	0
